Gal4-VP16 FLuc = Gal4-VP16 reporter inhibition counter-screen; Drosophila S2 Gal4-VP16 UAS-luciferase, luminescence, 20 h; Potency, µM (series often up to 53.6 µM), inactives show at the top dose activity, negative = inhibition, usual class: inhibitors; actives 3.5% (n = 310,000); AID 2546;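 note: Gal4-VP16 expression switched on by copper sulfate through the metallothionein promoter; nearly all actives have a fitted effect of over 50% in size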
TDP1 inh = TDP1 (human) enzyme inhibition; Potency, µM (highest dose often 130 µM), inactives show at the top dose activity change, negative = inhibition, actives largely listed as inhibitors; recombinant TDP1, AlphaScreen DNA substrate cleavage; actives 0.28% (n = 350,000); AID 485290; note: nearly all actives have a fitted effect of over 40% in size
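Compounds were preincubated with Tdp1 (1 nM final) for 15 min at room temperature before substrate (15 nM final) started a 5 min reaction; beads (10 ug/ml final) were then added for 10 min before AlphaScreen detection.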
TDP1 cell noCPT = qHTS for Inhibitors of human tyrosyl-DNA phosphodiesterase 1 (TDP1): qHTS in cells in absence of CPT; DT40 Tdp1-/- hTDP1 cells, no CPT, ATP luminescence, 48 h; Potency, µM (titrated, usually from 46.2 µM), for inactives: at the top dose activity change, negative = growth inhibition, usual class: inhibitors; actives 15% (n = 420,000); AID 686978, 2013; note: nearly all actives have a fitted effect of over 55% in size
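Chicken DT40 Tdp1-/- cells stably complemented with human TDP1 were seeded at 400 cells/well with DMSO in place of 20 nM camptothecin. After compound pinning, cells grew at least 48 hr at 37 °C; viability read by CellTiter-Glo luminescence.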
TDP1 cell CPT = DT40-hTDP1 cell growth loss with CPT. chicken DT40 Tdp1-/-;hTDP1 cells + 20 nM CPT, ATP luminescence, 48 h. Potency, µM (top dose mostly 46.2 µM), for the others: top-dose activity change, negative = growth inhibition, most hits filed as inhibitors. actives 12% (n = 420,000); note: nearly all actives have a fitted effect of over 55% in size
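Chicken DT40 Tdp1-/- cells complemented with human TDP1, 400 cells/well, exposed to compounds plus 20 nM camptothecin for at least 48 h at 37 C; viability read as ATP content by CellTiter-Glo luminescence.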
RORgamma inh = inhibitors of mouse ROR gamma transcriptional activity; actives 5.4% (n = 310,000); Potency, µM (titrated, usually from 53.6 µM), without a hit: top-dose activity change, negative = inhibition, most hits filed as inhibitors; P51450; Drosophila S2 Gal4-RORgamma UAS-luciferase reporter, 20 h; note: nearly all actives have a fitted effect of over 60% in size
Target sequence (P51450 whole entry, looked up, the tested form may be a part): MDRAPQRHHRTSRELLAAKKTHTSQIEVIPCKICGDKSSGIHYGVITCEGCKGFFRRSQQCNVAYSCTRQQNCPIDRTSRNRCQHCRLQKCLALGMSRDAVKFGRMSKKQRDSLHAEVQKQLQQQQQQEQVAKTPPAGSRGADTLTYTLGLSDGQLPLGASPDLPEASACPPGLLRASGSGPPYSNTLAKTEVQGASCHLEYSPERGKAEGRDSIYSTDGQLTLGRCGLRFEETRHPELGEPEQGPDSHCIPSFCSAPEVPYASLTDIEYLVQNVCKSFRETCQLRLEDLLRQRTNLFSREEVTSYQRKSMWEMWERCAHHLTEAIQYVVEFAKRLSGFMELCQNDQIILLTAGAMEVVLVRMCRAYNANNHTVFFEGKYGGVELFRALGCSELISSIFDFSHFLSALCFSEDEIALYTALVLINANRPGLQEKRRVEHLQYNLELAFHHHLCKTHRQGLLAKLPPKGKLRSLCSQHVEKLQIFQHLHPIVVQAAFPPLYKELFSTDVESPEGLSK
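Drosophila Schneider cells stably carrying a metallothionein-driven Gal4 DBD–ROR gamma fusion and a UAS-Photinus luciferase reporter were exposed to compound for 1 hr, then induced with copper sulfate (700 uM final) for 20 hr at ambient temperature before luminescence reading.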
An asterisk follows results filed as active; ? = inconclusive; · = no result given; [ ] = remark or other dose. Hits are enriched below; roughly 19% of the tested compounds scored in any of these assays. Calls come from the whole dose curve; as a rule, active = well fitted curve in the direction sought with a large enough effect; inconclusive = small, poorly fitted or top-dose-only effect, or another doubt; inactive = no such curve, though single readings can be large; an effect the other way counts as inactive or inconclusive. % is set by controls: 0 for no effect and ±100 for the full control effect; potency is the fitted concentration of half-maximal effect.

SMILES	Gal4-VP16 FLuc	TDP1 inh	TDP1 cell noCPT	TDP1 cell CPT	RORgamma inh
CCc1cc(-c2nnn(-c3cc(C(C)C)ccc3C)c2CC)ccc1-c1cn(CCc2c[nH]c3ccccc23)nn1	·	·	?	23µM*	·
Cc1ccc(NC(=O)CCCc2ccccc2)nc1	28%	5%	-9%	-3%	?
CN1CCN(c2nc(-c3ccccc3)nc(-c3ccccc3)c2C#N)CC1	-3%	7%	?	?	-3%
Cc1ccccc1C(=O)N/N=C/c1ccccn1	?	6%	?	?	10µM*
Cc1cc(C(=O)NNC(=O)CCN2CCN(c3ccccc3)CC2)c2ccccc2n1	0%	0%	?	-13%	3%
Cc1ccc(S(=O)(=O)N(Cc2cccc(Cl)c2)C(=O)N2CCN(C)CC2)cc1	·	·	-3%	-2%	·
CCC1(C)Cc2ccccc2/C(=C/C(=O)N2CCCCC2)N1 (stereo not given)	10%	2%	21µM*	18µM*	9%
CCCCn1c(-c2cccc3ccccc23)nc2cc3[nH]c(=O)c(C(C)C)nc3cc21	-4%	·	16µM*	?	3%
Cc1cccc(N2C(=O)N3[C@H](c4ccc(Cl)cc4)[C@@H]4C(=O)N(C5CCCCC5)C(=O)[C@@H]4[C@]3(Cc3ccc(Cl)cc3)C2=O)c1	-3%	·	0%	-1%	9%
COC(=O)N1CCCCC1c1cc(C(=O)NCc2ccc(F)cc2)no1 (stereo not given)	·	·	-9%	-6%	·
CC(C)(C)NC(=O)c1ccc(Sc2ccccc2)c([N+](=O)[O-])c1	-5%	5%	8.2µM*	?	25%
CN(C)S(=O)(=O)c1ccc(Cl)c(NC(=O)CN2CCN(Cc3ccc4c(c3)OCO4)CC2)c1	-3%	7%	21µM*	?	38%
Cc1cc(C)cc(NC(=O)C2CCCN(C(=O)c3cnn(-c4ccccc4)c3-n3cccc3)C2)c1 (stereo not given)	·	5%	18µM*	18µM*	·
O=C(OCCN1CCCCC1)c1cccc(Cl)c1	-12%	5%	-6%	-2%	-21%
O=c1c(-c2cc(O)c(O)c(O)c2)coc2cc(O)c(O)c(O)c12	-12%	0.28µM*	?	?	0%
CN(C)CCn1cnc2c1c(=O)n(C)c(=O)n2C	2%	3%	-7%	2%	-5%
O=C(CCC1N=C2c3ccccc3N=C(SCc3cccc(F)c3)N2C1=O)NCc1ccc(F)cc1 (stereo not given)	·	0%	18µM*	?	·
O=S(=O)(NC1CCCCC1N1CCCCC1)c1ccccc1 (stereo not given)	-1%	·	10%	2%	9%
CCC(C)(c1nnnn1-c1c(C)cccc1C)N(N=O)c1cccc(C(F)(F)F)c1 (stereo not given)	-7%	3%	21µM*	26µM*	25%
Cc1c(Cl)cccc1NC(=S)NC1CCN(Cc2ccccc2)CC1	-95%	0%	?	?	10µM*
Cc1ccc(CNC(=O)c2cn(C)c3ccc(S(=O)(=O)N4CCC(C)CC4)cc3c2=O)cc1	·	0%	?	-28%	·
O=C(CSc1nc2nc(-c3cccs3)cc(C(F)(F)F)c2c(=O)[nH]1)C(F)(F)F	6%	·	?	13µM*	-5%
Cc1cccc(NS(=O)(=O)c2ccc3c(c2)CCCN3C(=O)C2CCC2)c1C	·	7%	?	21µM*	·
Cc1ccc(NC(=O)C2CCN(S(=O)(=O)c3ccc(N4CCCC4=O)cc3)CC2)cc1Cl	3.2µM*	2%	4.1µM*	5.8µM*	?
CCOC(=O)c1c(NC(=O)C2COc3ccccc3O2)sc(C)c1C (stereo not given)	-1%	-2%	?	?	10%
SMILES	Gal4-VP16 FLuc	TDP1 inh	TDP1 cell noCPT	TDP1 cell CPT	RORgamma inh
Cc1cc(Br)ccc1OCc1nc(-c2cccnc2)no1	-10%	5%	?	?	16%
COc1ccc(-n2c(SCC(=O)Nc3ccc(C(=O)O)cc3)nnc2-c2ccccc2)cc1OC	-6%	·	-4%	-6%	3%
CC(C)[C@H](NC(=O)c1ccc(Cl)c([N+](=O)[O-])c1)C(=O)NCc1ccc(Cl)cc1Cl	-29%	3%	?	?	0%
CC(C)(C)C(=O)/C(C#N)=C/c1cccs1	-13%	6%	-12%	1%	2%
COc1ccccc1C(OC(=O)c1cccs1)C(=O)NCC1CCCO1 (stereo not given)	-7%	2%	-16%	-8%	5%
Cc1ccc(NC(=O)CSc2nc3c(sc4ccccc43)c(=O)n2CCCC(=O)NC2CCCC2)cc1C	·	2%	13%	-4%	·
C/C=N\NC(=O)COc1cc(C)ccc1C	-1%	-3%	10%	14%	13µM*
COc1ccc(CC(=O)Nc2cccc(-c3nnc(-c4ccccc4)o3)c2)cc1OC	?	2%	2.3µM*	5.8µM*	?
CN(c1ccc(Cl)cc1)c1cc(=O)n(C)c2ccccc12	0%	2%	?	13µM*	-1%
N#CC(C#N)=Cc1cccn1-c1ccc(C(=O)O)cc1	11%	3.2µM*	16%	5%	6%
CC1(C(=O)NS(=O)(=O)C2CC2)CCCN(C(=O)c2cccc(C(F)(F)F)c2)C1 (stereo not given)	·	·	4.1µM*	?	·
CCc1ccc(NC(=S)Nc2cc(C(=O)O)ccc2N2CC3CC(C2)c2cccc(=O)n2C3)cc1 (stereo not given)	?	1%	3%	0%	10µM*
COc1ccc(OC)c(NC(=S)NCCCN2CCOCC2)c1	-3%	-2%	-1%	19%	-3%
CCn1c(=O)c2cc(C(=O)N3CCCC3)sc2c2ccccc21	16%	·	·	·	-10%
O=c1[nH]c2cc3c(cc2cc1C(c1nnnn1Cc1ccccc1)N1CCN2CCCC2C1)OCCO3 (stereo not given)	0%	8%	18µM*	?	21%
COc1ccc(Nc2nc(N3CCCC3)nc3ccccc23)c(OC)c1	-15%	-2%	?	?	-40%
COc1ccc(NC(=O)CSc2nc(-c3ccco3)cc(C(F)(F)F)n2)c(OC)c1	·	2%	-12%	-8%	·
COCc1[nH]nc2c1C1(CCSCC1)C(C#N)=C(N)O2	6%	5%	-2%	2%	6%
O=C(NCc1ccc2c(c1)OCO2)C1CCCN1C(=O)Nc1ccccc1 (stereo not given)	0%	2%	-9%	-12%	-15%
COc1ccc(S(=O)(=O)N2CCC(n3cnc4cc(C(F)(F)F)ccc43)CC2)cc1	?	5%	-13%	?	?
CSCCC(NC(=O)c1ccco1)C(=O)OCC(=O)Nc1sccc1C#N (stereo not given)	8%	3%	·	·	-2%
COc1ccccc1Cc1c(-c2ccc(Cl)cc2)nc2ccc(Br)cn12	·	·	?	21µM*	·

Screening data: PubChem, National Center for Advancing Translational Sciences (NCATS)
